Among the data in PubChem BioAssay (NCATS) are Potency values, retold here.

Results filed as inconclusive are left out. Where a call stands in place of a potency, no number is given. Calls of active or inactive are those of the source. The call rests on the fitted dose curve; in most records, active means well fitted inhibition curve with a large enough effect; inconclusive means small, poorly fitted or top-dose-only effect; inactive means flat fitted curve, though single readings scatter.
Potency means the concentration at half of the fitted maximal effect.

Sequence of Luciferin 4-monooxygenase (Photinus pyralis) (P08659 whole entry, looked up): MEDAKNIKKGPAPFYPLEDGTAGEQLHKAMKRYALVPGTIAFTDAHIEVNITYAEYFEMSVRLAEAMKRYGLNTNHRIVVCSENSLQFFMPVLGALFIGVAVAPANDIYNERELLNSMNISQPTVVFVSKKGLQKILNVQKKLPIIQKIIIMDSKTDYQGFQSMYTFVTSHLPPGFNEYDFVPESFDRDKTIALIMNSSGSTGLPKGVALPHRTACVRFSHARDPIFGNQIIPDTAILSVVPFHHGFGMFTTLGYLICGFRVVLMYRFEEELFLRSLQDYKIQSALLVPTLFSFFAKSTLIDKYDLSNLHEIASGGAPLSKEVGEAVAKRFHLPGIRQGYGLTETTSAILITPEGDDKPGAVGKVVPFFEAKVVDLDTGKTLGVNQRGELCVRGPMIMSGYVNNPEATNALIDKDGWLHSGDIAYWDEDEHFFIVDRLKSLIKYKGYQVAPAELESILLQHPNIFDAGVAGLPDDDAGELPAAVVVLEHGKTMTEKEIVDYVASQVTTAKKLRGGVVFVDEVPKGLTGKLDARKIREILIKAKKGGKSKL

The target in the assay is Luciferin 4-monooxygenase (Photinus pyralis) (UniProt P08659). The experiment in a line: Biochemical firefly luciferase enzyme assay for NPC (AID 624030). Further: nearly all actives have a fitted effect of over 70% in size. The conditions noted are these: purified P. pyralis luciferase, luminescence, 5 min; series mostly up to 58.6 µM. The text has this:
Charcot-Marie-Tooth-Association [CMTA] National Center for Advancing Translational Sciences [NCATS] Charcot-Marie-Tooth (CMT) disease was first characterized by Jean-Martin Charcot and Pierre Marie in France and, independently, by Howard Henry Tooth in England in 1886. CMT is one of the most common inherited neurological diseases, affecting approximately 1 in 2,500 Americans. […] The most prevalent type of CMT is known as CMT1A and caused by a duplication of the PMP22 gene which leads to over-expression of this protein. PMP22 is a glycosylated intrinsic membrane protein accounting for 2-5% of the myelin protein content, and its over-expression results in demyelination and subsequently axonal loss. A pair of cellular transcription-based assays was developed in the S16 rat Schwann cell lines (Hai, M., et al., 2002) stably transfected with orthogonal reporters - firefly luciferase (Fluc) and beta-lactamase (beta-Lac) - whose expression is driven by an intronic regulatory element of the PMP22 gene (Jones, E.A., et al., 2011) to recapitulate endogenous expression of PMP22. A comprehensive library of approved drugs, the NCGC Pharmaceutical Collection (Huang, R., et al., 2011), was screened in the cross-validating platform of the orthogonal reporter assays to identify drug modulators inhibitory towards PMP22 expression. A set of counter-screens was devised to address non-specific activity of the library. An ATP-dependent CellTiter-Glo assay (developed by Promega Corp) was utilized to control cell viability. In addition, biochemical Fluc enzyme assay was performed to assess direct inhibition of the Fluc enzymatic activity. References Hai, M., Muja, N., DeVries, G.H., Quarles, R.H. and Patel, P.I. Comparative analysis of Schwann cell lines as model systems for myelin gene transcription studies. J Neurosci Res, 2002. 69(4): pp 497-508 Huang, R., Southall, N., Wang, Y., Yasgar A., Shinn P., Jadhav, A. , Nguyen, D.-T. and Austin, C.P., The NCGC pharmaceutical collection: a comprehensive resource of clinically approved drugs enabling repurposing and chemical genomics. Sci Transl Med, 2011. 3(80): p. 80ps16.
Compounds were transferred to the plates in 23nl, and one microliter/well luciferase enzyme-buffer solution (10 nM P. pyralis luciferase and 50 mM Tris Acetate final concentrations) was dispensed yielding a final reaction volume of […]. Luciferase luminescence was measured by a ViewLux plate reader within 5 minutes of enzyme-buffer addition. The % activity was determined by normalizing to the average readings of PTC124 (a positive control) relative to DMSO (0% Activity). The concentration-effect curves were then classified based on curve quality (r2), response magnitude and degree of measured activity.
Turning to `CCN(CC)C(=O)[C@@H]1C=C2c3cccc4[nH]cc(c34)C[C@H]2N(C)C1`, the Potency entry was “inactive”.
`CCCC(C)(COC(N)=O)COC(N)=O`: the Potency entry was “inactive”.
As for `O=C(N/N=C/c1ccc([N+](=O)[O-])o1)c1cc([N+](=O)[O-])cc([N+](=O)[O-])c1O`, the Potency was 36.1 µM (active).
Turning to `COc1ccc2c(c1OC)C(=O)O[C@H]2[C@@H]1c2cc3c(cc2CCN1C)OCO3`, the Potency entry is “inactive”.
On to `CCC1(c2ccccc2)C(=O)N(COC)C(=O)N(COC)C1=O`, for which the Potency entry was “inactive”.
Under `CC(C)(C)NCC(O)c1ccccc1Cl` (stereo not given) stands “inactive”; under `CN1C(=O)C(O)N=C(c2ccccc2)c2cc(Cl)ccc21` (stereo not given), “inactive”; under `COc1c2c(cc3c1OCO3)CCN(C)C2`, “inactive”.
Take `O=C(O)CCCc1ccc(N(CCCl)CCCl)cc1`: the Potency result is “inactive”.
For `CCCCCCC(=O)CCCCCC/C=C/C[C@@H](O)[C@H](O)[C@@](N)(CO)C(=O)O`, the Potency entry was “inactive”.
Under `CCN[C@@H](C)Cc1cccc(C(F)(F)F)c1` stands “inactive”; under `C[C@]12CCC(=O)C=C1CC[C@@H]1[C@H]3CC[C@](C)(O)[C@@]3(C)CC[C@@H]12`, “inactive”; under `CCOC(=O)CC(SP(=S)(OC)OC)C(=O)OCC` (stereo not given), “inactive”.
With `COP(=S)(OC)SCN1C(=O)c2ccccc2C1=O` the entry was “inactive”; with `CC1(C)C(C=C(Cl)Cl)C1C(=O)OC(C#N)c1cccc(Oc2ccccc2)c1` (stereo not given), “inactive”; with `CC(Cc1ccccc1)NCCn1cnc2c1c(=O)n(C)c(=O)n2C` (stereo not given), “inactive”.
With `CN1C[C@H](C(=O)N[C@]2(C)O[C@@]3(O)[C@@H]4CCCN4C(=O)[C@H](Cc4ccccc4)N3C2=O)C=C2c3cccc4[nH]cc(c34)C[C@H]21` the entry was “inactive”; with `NC(=O)CS(=O)C(c1ccccc1)c1ccccc1` (stereo not given), “inactive”.
Turning to `Cc1nnc2n1-c1ccc(Cl)cc1C(c1ccccc1Cl)=NC2`, the Potency result was “inactive”.
With `COc1cccc(C(=O)CCN[C@@H](C)[C@H](O)c2ccccc2)c1` the entry was “inactive”; with `CC(C)=CC1C(C(=O)OCN2C(=O)C3=C(CCCC3)C2=O)C1(C)C` (stereo not given), “inactive”.
`COC(=O)C(Cl)C(=O)OC`: the Potency entry was “inactive”.
With `COC(=O)C(c1ccccc1)C1CCCCN1` (stereo not given), the Potency result was “inactive”.
As for `C[C@H](N)C(=O)c1ccccc1`, the Potency result was “inactive”.
With `O=C1Nc2ccc(Cl)cc2C(c2ccccc2)=NC1O` (stereo not given) the entry was “inactive”; with `CN1C(=O)NC(=O)C(C)(C2=CCCCC2)C1=O` (stereo not given), “inactive”.
Turning to `O=C1c2ccccc2C(=O)c2ccccc21`, the Potency result was “inactive”.
With `COc1cccc([C@@]2(O)CCCC[C@@H]2CN(C)C)c1` the entry was “inactive”; with `CC(C)(C)c1ccc(O)cc1`, “inactive”.
With `CN1C(=O)COc2c(C(=O)NC3CN4CCC3CC4)cc(Cl)cc21` (stereo not given), the Potency entry is “inactive”.
Regarding `C=C(C)[C@H]1CN[C@H](C(=O)O)[C@H]1CC(=O)O`, the Potency result is “inactive”.
With `CCc1cc2c(s1)-n1c(C)nnc1CN=C2c1ccccc1Cl` the entry was “inactive”.
In the case of `c1ccc(CN2CCNCC2)cc1`, the Potency result was “inactive”.
Under `O=C1OC(c2ccc(O)c(S(=O)(=O)O)c2)(c2ccc(O)c(S(=O)(=O)O)c2)c2c(Br)c(Br)c(Br)c(Br)c21` stands 28.7 µM (active); under `COP(=S)(OC)Oc1ccc(S(=O)(=O)N(C)C)cc1`, “inactive”; under `CNCC(=O)c1ccc(O)c(O)c1`, “inactive”.
On to `Nc1ccccc1`, for which the Potency result is “inactive”.
Under `CCC1(CC)C(=O)C=CNC1=O` stands “inactive”.
For the molecule `CCCN(CCC)C(=O)Cc1c(-c2ccc(Cl)cc2)nc2ccc(Cl)cn12`, the Potency result is “inactive”.
With `Nc1ccccc1C(=O)O` the entry was “inactive”.
